# Assay outcomes deposited in PubChem by Corson Lab, School of Medicine, Indiana University.
# The entries come from a sample that favours hits as a whole.
# FECH block – blocks human mitochondrial ferrochelatase activity. purified FECH, Ni-mesoporphyrin absorbance 550 nm. calls only at 10 µM (by protocol). hit rate 3.3% among 20,000;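 active = enzyme reaction rate more than 3 SD below the solvent-only control wells on the same plate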;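 also: lower slope than DMSO wells means FECH inhibition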
# Target sequence (P22830 whole entry, looked up): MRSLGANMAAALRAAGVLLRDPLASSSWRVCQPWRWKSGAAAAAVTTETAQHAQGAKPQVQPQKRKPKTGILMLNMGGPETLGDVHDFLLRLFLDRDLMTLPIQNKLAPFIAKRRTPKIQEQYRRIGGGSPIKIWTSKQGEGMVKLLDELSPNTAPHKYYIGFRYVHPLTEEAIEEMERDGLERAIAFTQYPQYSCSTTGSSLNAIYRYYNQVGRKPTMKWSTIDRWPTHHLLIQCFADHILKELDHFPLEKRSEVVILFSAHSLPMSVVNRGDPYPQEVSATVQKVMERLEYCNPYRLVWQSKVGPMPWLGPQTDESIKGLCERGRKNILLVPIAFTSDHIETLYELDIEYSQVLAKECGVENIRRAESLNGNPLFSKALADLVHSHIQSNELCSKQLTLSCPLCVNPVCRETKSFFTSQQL
# Numbers without * were called inactive; i = inactive; + = active, no number.
SMILES,FECH block
Cc1cccc(C(C)C)c1NC(=O)CN1c2ccc(Br)cc2-c2ccccc2S1(=O)=O,i
O=C(CCN1CCC(OCc2cccnc2)CC1)NC1CCCCCC1,+
COc1ccc(S(=O)(=O)NCCn2c(-c3ccccc3)nc3cccnc32)cc1OC,+
NC(=O)C1CCN(C(=O)CN2c3ccc(Br)cc3-c3ccccc3S2(=O)=O)CC1,i
CCCCNC(=O)CCc1nc(-c2cc3ccc(C)cc3[nH]c2=O)no1,i
Cn1cc(CN(Cc2ccc(CO)o2)C2CC2)cn1,+
CCC(C)NC(=O)c1ccc(Cn2c(=O)c3cc(OC)c(OC)cc3n(CC(N)=O)c2=O)cc1 (stereo unspecified),i
CC(=O)Nc1nc2n(n1)C(c1ccc(Cl)cc1)C=C(c1ccc(Cl)cc1)N2 (stereo unspecified),i
CCC(C)Nc1nc(Nc2cccc(F)c2)c2cnn(-c3ccccc3)c2n1 (stereo unspecified),i
O=C(Nc1nc2n(n1)C(c1ccc(Cl)cc1)C=C(c1ccc(Cl)cc1)N2)c1ccco1 (stereo unspecified),i
Cc1ccc(C(C)NC(=O)CN2CCC(O)(CN3CCCC3)CC2)cc1 (stereo unspecified),+
Cc1ccc(NC(=O)CN2c3ccc(Br)cc3-c3ccccc3S2(=O)=O)cc1C,+
CN(C)c1ncccc1CNC(=O)c1ccccc1-n1cncn1,i
CCc1ccc(S(=O)(=O)NCCn2c(C(F)(F)F)nc3cccnc32)cc1,i
COC(=O)Cc1cc(C2CCN(Cc3ccnc4ccccc34)CC2)n[nH]1,i
OCCNc1cc(-c2ncccn2)c2cc[nH]c2n1,i
CCCCOc1ccc(C(=O)Nc2cc(C)nn2-c2ncnc3c2cnn3-c2ccccc2)cc1,i
O=C1CN(Cc2ccc(F)cc2)S(=O)(=O)c2ccccc2N1Cc1ccc(Cl)cc1,i
Cc1ccc(-c2ccnc(NCCC(=O)Nc3nccs3)n2)c(C)n1,i
O=S(=O)(c1ccccc1)N1CCC(n2c(C(F)(F)F)nc3cccnc32)CC1,i
CCCN(CCC)c1nc(Nc2ccc(F)cc2)c2cnn(-c3ccccc3)c2n1,i
CCc1cc(Sc2ccc(NC(=O)c3cc(OC)cc(OC)c3)cc2)n2ncnc2n1,i
CN(CC(=O)NCc1ccccc1F)Cc1nc2ccccc2n1C,i
Clc1ccccc1CCNc1ncnc2oc3c(c12)CCCC3,+
COc1ccc(N2C(=O)CCS2(=O)=O)cc1S(=O)(=O)NCc1ccc(C)cc1,i
SMILES,FECH block
COc1cccc(CNC(=O)Cn2nc(C)cc2C)c1,i
CC(=O)N1c2ccc(S(=O)(=O)N3CCCCC3)cc2CC1C(=O)Nc1ccncc1 (stereo unspecified),i
CC(=O)Nc1ccccc1SCC(=O)N1CCn2cccc2C1C (stereo unspecified),+
O=C(CN1CCN(Cc2ccc(F)cc2Cl)S1(=O)=O)Nc1ccccc1Cl,i
CCOc1ccc(NC(=O)CN2CCCN(Cc3ccccc3)S2(=O)=O)cc1,+
CCCc1cnc(C)nc1-c1cccc(NC(C)=O)c1,+
O=C(Nc1nc2n(n1)C(c1ccccc1Cl)C=C(c1ccc(Cl)cc1)N2)c1ccc(F)cc1 (stereo unspecified),i
COc1ccccc1CN(C(=O)c1cccc(NC(C)=O)c1)C1CC1,i
CCc1c(C)nc2ncnn2c1Sc1ccc(NC(=O)Nc2ccccc2)cc1,i
Cc1cc(C)c(S(=O)(=O)NCc2nc3cccnc3n2CC(C)C)cc1C,i
Nc1nc(N2CCCCCC2)ncc1S(=O)(=O)c1cccs1,+
Cc1cccc2oc(CNC(=O)C(c3cccc(F)c3)N(C)C)nc12 (stereo unspecified),i
O=c1cc(CNc2ccc(F)cc2)nc2nc(NCc3ccccc3)[nH]n12,i
COc1ccccc1CNC(=O)c1[nH]cnc1C(=O)NCc1ccc(C)o1,+
COc1cccc(N2C(=O)N(Cc3ccc(C(C)(C)C)cc3)c3ccccc3S2(=O)=O)c1,i
Cc1cccc(CN2CCN(Cc3ccc(C)c(C)c3)C(=O)C2)n1,i
COc1ccc(CN(CC(C)C)C(=O)c2cccnc2C)cc1,i
CN(C(=O)Cn1nnnc1N)C1Cc2ccccc2C1,i
O=S(=O)(NCc1ccccc1)N1CCC(OCc2cccnc2)CC1,i
O=c1cc(CN2CCOCC2)nc2nc(NCc3ccccc3)[nH]n12,i
Cc1cc(Br)ccc1NC(=O)Cc1csc(NC(=O)Nc2cccc(Cl)c2)n1,i
O=C(NCCN1CCCCC1)C1CCCN(c2ncnc3c2nc2n3CCCCC2)C1 (stereo unspecified),i
Cc1ccc(Nc2nc(N3CCOCC3)nc3c2cnn3-c2ccccc2)cc1C,i
CCc1oc2ccccc2c1-c1nccn1CCN(C)C,i
C=Cc1ccc(Cn2c(=O)c3cnc(-c4ccc(OC)cc4)nc3n(C)c2=O)cc1,i
COc1ccccc1CNc1nc2nc(CNc3ccccc3OC)cc(=O)n2[nH]1,i
O=C(NCc1ccccn1)c1nc[nH]c1C(=O)NCc1ccccc1,+
